Results taken from PubChem BioAssay (NCATS).
Inconclusive results are not listed. Where a call stands in place of a potency, no number is given. Activity calls are given as the source filed them. The call rests on the fitted dose curve; in most records, active means well fitted inhibition curve with a large enough effect; inconclusive means small, poorly fitted or top-dose-only effect; inactive means flat fitted curve, though single readings scatter.

test system: CP203; assay: qHTS profiling for inhibitors of Plasmodium falciparum proliferation (AID 504749); further: nearly all actives have a fitted effect of over 60% in size; details: P. falciparum in erythrocytes, SYBR Green DNA, 72 h; series mostly up to 28.7 µM
Method in brief: (§1)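 P. falciparum-infected erythrocytes (0.3% parasitemia, 2.5% hematocrit) incubated with compound 72 h at 37 C, 5% CO2. Parasite DNA detected by SYBR Green after lysis, overnight at room temperature; normalised to 0.29 uM artemisinin and DMSO.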
Potency means the concentration at half of the fitted maximal effect.

| Compound | Potency |
| --- | --- |
| COc1nccnc1NS(=O)(=O)c1ccc(N)cc1 | inactive |
| CC(CN(C)C)C(C)(O)Cc1ccc(Cl)cc1 (stereo unspecified) | 13.5 µM (active) |
| Cc1cc(-n2nc3ccc(Cl)cc3n2)c(O)c(C(C)(C)C)c1 | inactive |
| Nc1ncnc(Nc2ccccc2)n1 | inactive |
| NC(=O)CCCCC1CCSS1 (stereo unspecified) | inactive |
| CC(=O)OC[C@H]1O[C@@](COC(C)=O)(O[C@H]2O[C@H](COC(C)=O)[C@@H](OC(C)=O)[C@H](OC(C)=O)[C@H]2OC(C)=O)[C@@H](OC(C)=O)[C@@H]1OC(C)=O | inactive |
| CC(C)=CCC/C(C)=C/CO | inactive |
| NCc1ccc(S(N)(=O)=O)cc1 | inactive |
| Cc1cc(OI)c(C(C)C)cc1-c1cc(C(C)C)c(OI)cc1C | inactive |
| O=C1CC[C@@H](C(=O)O)N1 | inactive |
| Cc1c(NC(=O)c2cccnc2)c(=O)n(-c2ccccc2)n1C | inactive |
| CCCCCCCCCCC(CO)CCCCCCCC (stereo unspecified) | inactive |
| CCCCCCCC(=O)OCC(COC(=O)CCCCCCC)OC(=O)CCCCCCC | inactive |
| CC(=O)N[C@@H](Cc1ccc(O)cc1)C(=O)O | inactive |
| CC(=O)Oc1cccc(O)c1 | inactive |
| Cc1onc(-c2ccccc2)c1-c1ccc(S(N)(=O)=O)cc1 | inactive |
| CN(C(=O)c1c(O)c2ccccc2n(C)c1=O)c1ccccc1 | inactive |
| C[C@H]1COc2c(C3(N)CC3)c(F)cc3c(=O)c(C(=O)O)cn1c23 | inactive |
| CC(=O)SC[C@@H](Cc1ccccc1)C(=O)NCC(=O)OCc1ccccc1 | inactive |
| O=C(O)CCCCC1CCSS1 (stereo unspecified) | inactive |
| CN(C/C=C/C#CC(C)(C)C)Cc1cccc2ccccc12 | inactive |

test system: CP211; assay: as above; details: P. falciparum in erythrocytes, SYBR Green DNA, 72 h; series mostly up to 28.7 µM
Method in brief: as §1

| Compound | outcome |
| --- | --- |
| O=C1c2cccc(O)c2C(=O)c2c(O)cccc21 | inactive |
| COc1nccnc1NS(=O)(=O)c1ccc(N)cc1 | inactive |
| O=C1c2ccccc2S(=O)(=O)N1CCCCN1CCN(c2ncccn2)CC1 | inactive |
| OCC(O)CS (stereo unspecified) | inactive |
| Cc1cc(-n2nc3ccc(Cl)cc3n2)c(O)c(C(C)(C)C)c1 | inactive |
| Nc1ncnc(Nc2ccccc2)n1 | inactive |
| NC(=O)CCCCC1CCSS1 (stereo unspecified) | inactive |
| CC(=O)OC[C@H]1O[C@@](COC(C)=O)(O[C@H]2O[C@H](COC(C)=O)[C@@H](OC(C)=O)[C@H](OC(C)=O)[C@H]2OC(C)=O)[C@@H](OC(C)=O)[C@@H]1OC(C)=O | inactive |
| O=C(c1ccccc1)C(O)c1ccccc1 (stereo unspecified) | inactive |
| CC(C)=CCC/C(C)=C/CO | inactive |
| CCOC(=O)[C@H](CCc1ccccc1)N[C@@H](C)C(=O)N1CCC[C@H]1C(=O)O | inactive |
| NCc1ccc(S(N)(=O)=O)cc1 | inactive |
| Cc1cc(OI)c(C(C)C)cc1-c1cc(C(C)C)c(OI)cc1C | inactive |
| O=C1CC[C@@H](C(=O)O)N1 | inactive |
| Cc1c(NC(=O)c2cccnc2)c(=O)n(-c2ccccc2)n1C | inactive |
| CCCCCCCCCCC(CO)CCCCCCCC (stereo unspecified) | inactive |
| O=C1c2ccccc2C(=O)C1c1ccc(Br)cc1 | inactive |
| CCCCCCCC(=O)OCC(COC(=O)CCCCCCC)OC(=O)CCCCCCC | inactive |
| CCCCCC(C)N (stereo unspecified) | inactive |
| CC(=O)N[C@@H](Cc1ccc(O)cc1)C(=O)O | inactive |
| CC(=O)Oc1cccc(O)c1 | inactive |
| Cc1onc(-c2ccccc2)c1-c1ccc(S(N)(=O)=O)cc1 | inactive |
| Cc1c(I)c(=O)n(-c2ccccc2)n1C | inactive |
| CN(C(=O)c1c(O)c2ccccc2n(C)c1=O)c1ccccc1 | inactive |
| C[C@H]1COc2c(C3(N)CC3)c(F)cc3c(=O)c(C(=O)O)cn1c23 | inactive |
| CC(=O)SC[C@@H](Cc1ccccc1)C(=O)NCC(=O)OCc1ccccc1 | inactive |
| O=C(O)CCCCC1CCSS1 (stereo unspecified) | inactive |
| CCN1CC(CCN2CCOCC2)C(c2ccccc2)(c2ccccc2)C1=O (stereo unspecified) | inactive |
| Cc1cc(C)c(NC(=O)CN(CC(=O)O)CC(=O)O)c(C)c1Br | inactive |
| CN(C/C=C/C#CC(C)(C)C)Cc1cccc2ccccc12 | inactive |
